This is part of a sample that, as a whole, favours compounds with a hit. Of some 79,000 tested, about 15% had one in any assay. Values without a mark were called inactive. Activity calls are given as the source filed them. Cut-off read from the data, not from the text of the source: active = growth inhibition above about 70%; inactive = the rest.
Test: NCI Yeast Anticancer Drug Screen. Data for the rad14 strain (AID 159);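 note: 0% = growth of vehicle-treated control cultures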
Conditions: S. cerevisiae rad14 strain growth inhibition, active compounds read high
Procedure: Growth inhibition of yeast strains with defined genetic alterations is measured as a screen for potential anti-cancer activity. Selected strains with alterations in DNA damage repair or cell cycle control were exposed to compounds and growth inhibition was measured relative to vehicle treated controls. The strain used in this assay is rad14

SMILES	growth inhibition (at 1.2 µM) [%]	growth inhibition (at 3.7 µM) [%]	growth inhibition (at 11.0 µM) [%]	growth inhibition (at 33.0 µM)	growth inhibition (at 100.0 µM)
CCc1ncnc2cc(OCC3CO3)c(OC)cc12 (stereo not given)	0	1	46	85% (active)	94% (active)
COC(=O)CSSCc1ccc([N+](=O)[O-])cc1	0	8	20	48%	98% (active)
O=C([O][Sn]([O]C(=O)c1ccccc1)([c]1ccccc1)[c]1ccccc1)c1ccccc1	32	23	30	35%	82% (active)
Cc1ccc(S(=O)(=O)NCCSS(=O)(=O)c2ccc(C)cc2)cc1	-10	-15	-6	98% (active)	92% (active)
CC1=C(C)Cc2c(O)ccc(O)c2C1	2	9	18	13%	47%
CC(Br)C(=O)c1ccc2cc(Br)c3ccccc3c2c1 (stereo not given)	0	-1	0	-5%	17%
CC1(Cl)CC(O)C2(CC1Br)C1(C)OC1C1OC1(Br)C2(C)C (stereo not given)	-18	-14	-23	61%	97% (active)
c1ccc2c(c1)sc1nc3ccncc3nc12	21	10	11	19%	29%

— PubChem BioAssay (NCI)
